Consider three compounds from the supplement of paper PMC12282887.

SMILES strings stand for the structures. ± gives the standard deviation of the averaged measurements.

In this assay the test system is E. coli BW25113 marRABp lux reporter. Nature of the assay: promoter activity interaction Z-score (Lux/OD deviation from empty-vector control); higher = stronger promoter induction by the compound. As to the method: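 E. coli BW25113 (wild type or ΔmarA/ΔsoxS/Δrob) carrying pTU175 luxCDABE promoter reporters was grown in LB in 384-well plates at 37°C with each of 94 compounds at 4 two-fold concentrations, in biological duplicates. Luminescence and OD600 were read every 30 min for 12 h and integrated as AUC over 8 h (0-8 h WT, 1-9 h mutants). Lux AUC was divided by OD AUC; the interaction score is the residual of a Huber robust fit of each promoter against the empty-vector control, then Z-transformed per promoter.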

In the case of `N=C(NCCCCCCNC(=N)NC(=N)Nc1ccc(Cl)cc1)NC(=N)Nc1ccc(Cl)cc1` [Chlorhexidine], the “promoter activity interaction Z-score” value is -0.0555 ± 0.078 (0.063 µg/ml, genetic background: wild type); 0.0409 ± 0.0035 (0.063 µg/ml, genetic background: ΔmarA); 0.173 ± 0.2 (0.063 µg/ml, genetic background: Δrob); 0.0219 ± 0.055 (0.063 µg/ml, genetic background: ΔsoxS); -0.193 ± 0.069 (0.13 µg/ml, genetic background: wild type); -0.0353 ± 0.43 (0.13 µg/ml, genetic background: ΔmarA). The “promoter activity interaction Z-score” value (0.13 µg/ml, genetic background: Δrob) worked out at 0.0384 ± 0.087; the “promoter activity interaction Z-score” value (0.13 µg/ml, genetic background: ΔsoxS) came to 0.0405 ± 0.19; the “promoter activity interaction Z-score” value (0.25 µg/ml, genetic background: wild type) is 0.0425 ± 0.12; the “promoter activity interaction Z-score” value (0.25 µg/ml, genetic background: ΔmarA) is -0.101 ± 0.24; the “promoter activity interaction Z-score” value (0.25 µg/ml, genetic background: Δrob) worked out at 0.121 ± 0.2; the “promoter activity interaction Z-score” value (0.25 µg/ml, genetic background: ΔsoxS) came to 0.165 ± 0.33. Further, the “promoter activity interaction Z-score” value (0.51 µg/ml, genetic background: wild type) was -0.283 ± 0.1; the “promoter activity interaction Z-score” value (0.51 µg/ml, genetic background: ΔmarA) worked out at 0.127 ± 0.37; the “promoter activity interaction Z-score” value (0.51 µg/ml, genetic background: Δrob) was -0.0583 ± 0.11; the “promoter activity interaction Z-score” value (0.51 µg/ml, genetic background: ΔsoxS) amounted to 0.00237 ± 0.085.

`Cc1onc(-c2ccccc2)c1C(=O)N[C@@H]1C(=O)N2[C@@H]1SC(C)(C)[C@@H]2C(=O)O` [Oxacillin]: the “promoter activity interaction Z-score” value was -0.0416 ± 0.14 (0.53 µg/ml, genetic background: wild type); -0.145 ± 0.48 (0.53 µg/ml, genetic background: ΔmarA); -0.0895 ± 0.14 (0.53 µg/ml, genetic background: Δrob); 0.143 ± 0.032 (0.53 µg/ml, genetic background: ΔsoxS); 0.221 ± 0.0058 (1.1 µg/ml, genetic background: wild type); 0.189 ± 0.3 (1.1 µg/ml, genetic background: ΔmarA). Further, the “promoter activity interaction Z-score” value (1.1 µg/ml, genetic background: Δrob) is 0.0302 ± 0.28; the “promoter activity interaction Z-score” value (1.1 µg/ml, genetic background: ΔsoxS) turned out to be 0.214 ± 0.17; the “promoter activity interaction Z-score” value (2.1 µg/ml, genetic background: wild type) is -0.151 ± 0.12; the “promoter activity interaction Z-score” value (2.1 µg/ml, genetic background: ΔmarA) was -0.0728 ± 0.16; the “promoter activity interaction Z-score” value (2.1 µg/ml, genetic background: Δrob) came to 0.0223 ± 0.02; the “promoter activity interaction Z-score” value (2.1 µg/ml, genetic background: ΔsoxS) turned out to be 0.133 ± 0.06. For the same compound, the “promoter activity interaction Z-score” value (4.2 µg/ml, genetic background: wild type) came out at 0.0879 ± 0.03; the “promoter activity interaction Z-score” value (4.2 µg/ml, genetic background: ΔmarA) came out at 0.194 ± 0.076; the “promoter activity interaction Z-score” value (4.2 µg/ml, genetic background: Δrob) is -0.03 ± 0.043; the “promoter activity interaction Z-score” value (4.2 µg/ml, genetic background: ΔsoxS) was 0.211 ± 0.2.

On to `NC[C@H](O)c1ccc(O)c(O)c1` [Noradrenalin], for which the “promoter activity interaction Z-score” value (20 µg/ml, genetic background: wild type) was 0.189 ± 0.16; the “promoter activity interaction Z-score” value (20 µg/ml, genetic background: ΔmarA) was found to be 0.444 ± 0.053; the “promoter activity interaction Z-score” value (20 µg/ml, genetic background: Δrob) was found to be 0.108 ± 0.12; the “promoter activity interaction Z-score” value (20 µg/ml, genetic background: ΔsoxS) was determined as 0.239 ± 0.13; the “promoter activity interaction Z-score” value (39.9 µg/ml, genetic background: wild type) came to 0.0664 ± 0.085; the “promoter activity interaction Z-score” value (39.9 µg/ml, genetic background: ΔmarA) was found to be 0.371 ± 0.24. Also, the “promoter activity interaction Z-score” value runs as follows: (39.9 µg/ml, genetic background: Δrob) 0.256 ± 0.08; (39.9 µg/ml, genetic background: ΔsoxS) 0.078 ± 0.037; (79.8 µg/ml, genetic background: wild type) 0.253 ± 0.15; (79.8 µg/ml, genetic background: ΔmarA) -0.0312 ± 0.044; (79.8 µg/ml, genetic background: Δrob) -0.0145 ± 0.019; (79.8 µg/ml, genetic background: ΔsoxS) 0.36 ± 0.27. The “promoter activity interaction Z-score” value reads like this: (159.6 µg/ml, genetic background: wild type) 0.17 ± 0.12; (159.6 µg/ml, genetic background: ΔmarA) -0.0497 ± 0.011; (159.6 µg/ml, genetic background: Δrob) 0.0596 ± 0.2; (159.6 µg/ml, genetic background: ΔsoxS) 0.217 ± 0.22.
